# Bioassay records as filed in PubChem.
# SmPrx2 inh: inhibitors of Schistosoma mansoni peroxiredoxin 2 | Potency, µM | S. mansoni Prx2 activity coupled to TGR/GSH (TGR is thioredoxin glutathione reductase), NADPH fluorescence loss, qHTS | 0.07% of 65,000 active
#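 Coupled assay in which S. mansoni TGR passes NADPH reducing equivalents via glutathione to Prx2, which reduces H2O2. Compounds were preincubated 15 min at room temperature with 25 nM TGR/50 nM Prx2 mix. Kinetic NADPH fluorescence loss (ex 365/em 450 nm) was monitored.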
# AmpC nodet inh: AmpC beta-lactamase inhibition, detergent-free assay; P00811; AmpC nitrocefin hydrolysis, absorbance 480 nm, no detergent; Potency, µM (doses to about 28.7 µM), for inactives: at the top dose activity change, negative = inhibition; 1.8% of 71,000 active; AID 585; also: % of control where 0% means no effect
# Target sequence (P00811 whole entry, looked up): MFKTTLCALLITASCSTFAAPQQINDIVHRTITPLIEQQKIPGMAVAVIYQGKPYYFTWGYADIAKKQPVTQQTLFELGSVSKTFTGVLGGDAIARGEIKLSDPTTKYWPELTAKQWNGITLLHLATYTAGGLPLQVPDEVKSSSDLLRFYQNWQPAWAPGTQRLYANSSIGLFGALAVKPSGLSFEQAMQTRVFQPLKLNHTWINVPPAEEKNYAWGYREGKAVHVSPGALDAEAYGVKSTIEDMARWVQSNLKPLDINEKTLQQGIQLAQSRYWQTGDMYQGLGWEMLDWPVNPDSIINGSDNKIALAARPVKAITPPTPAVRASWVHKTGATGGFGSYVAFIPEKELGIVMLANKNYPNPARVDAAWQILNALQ
#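 AmpC, 20 mM phosphate pH 7.0; 15 min cpd preinc, RT; start with nitrocefin (800 uM stock); A480 kinetic read, 20 s intervals, 4 min. No-enzyme wells = negative control.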
# AmpC det inh: inhibitors of E. coli AmpC beta-lactamase with detergent | 0.09% of 71,000 active | Potency, µM (doses to about 28.7 µM), inactives show at the top dose activity change, negative = inhibition | AID 584 | purified AmpC, nitrocefin hydrolysis with detergent | P00811; active = well fitted curve in the direction sought with a large enough effect; inconclusive = small, poorly fitted or top-dose-only effect; also: % is scaled to controls: 0 for no effect and ±100 for the full control effect
#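 E. coli AmpC (5.3 nM) in 20 mM phosphate pH 7.0 with 0.01% Triton X-100, preincubated 15 min RT with compound; nitrocefin (2 uL of 800 uM stock) hydrolysis followed by 480 nm absorbance every 20 s over 4 min.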
# LT uptake inh: anthrax lethal toxin internalization inhibition. Cells, anthrax lethal toxin internalization, FRET ratio (460/530). 0.67% of 70,000 active. AID 912. Potency, µM (highest dose often 40 µM), without a hit: top-dose activity change, negative = inhibition, usual class: inhibitors; also: % is scaled to controls: 0 for no effect and ±100 for the full control effect; nearly all actives have a fitted effect of over 50% in size
# An asterisk follows results filed as active; ? = inconclusive; . = not tested or not shown; ! = not confirmed by another sample; [ ] = remark or other dose. Hits are enriched below; roughly 2.6% of the tested compounds scored in any of these assays. Unless noted, calls follow the shape of the full dose curve. Potency is read from the fitted curve at half-maximal effect.
SMILES,SmPrx2 inh,AmpC nodet inh,AmpC det inh,LT uptake inh
CCCN1C(=O)c2cc(C(=O)NC3CCCC3)ccc2C1O (stereo unspecified),>57,4µM*[single pt active],13%,-10%
CCN(CC)CCNC(=O)c1cn(C)c2ccc(S(=O)(=O)N(C)C3CCCCC3)cc2c1=O,>57,4µM*[single pt active],12%,4µM*
COc1ccc(NC(=O)NCCCN2CCc3ccccc3C2)cc1,>57,4µM*[single pt active],14%,-9%
Cc1ccccc1CS(=O)(=O)c1nnc([C@H](CC(C)C)NC(=O)OC(C)(C)C)o1,>57,10µM*,7.9µM*,?
O=C1CCc2cc(S(=O)(=O)NC(C(=O)NCc3cccnc3)c3ccccc3)ccc2N1 (stereo unspecified),>57,4µM*[single pt active],12%,1%
COc1ccc(S(=O)(=O)c2c(N)n(Cc3ccco3)c3nc4ccccc4nc23)cc1,>57,13µM*,-1%,?
COc1ccc(-c2ccccc2C2NC(C(=O)O)CCC2C)cc1 (stereo unspecified),.,.,.,-10%[8 µM]
CCc1ccc(N(CC(=O)NC2CCCCC2)S(=O)(=O)c2c(C)noc2C)cc1,>57,4µM*[single pt active],12%,-24%
CN1CCN(c2ccncc2S(=O)(=O)N2CCN(C)CC2)CC1,>57,-7%[5.75 µM],-3%[5.75 µM],-10%[8 µM]
CC(=O)N1C2(C=CC1(C)C(=O)NCc1cc(F)cc(C(F)(F)F)c1)CCCCC2 (stereo unspecified),.,47%,14%,?
COc1ccc2c(CC(=O)Nc3ccc(OC)c(NS(=O)(=O)c4ccc(F)cc4)c3)coc2c1,>57,?,-3%,10µM*
CC(C)N(Cc1nc(-c2ccccc2)no1)C(=O)COc1ccccc1,>57,4µM*[single pt active],14%,?
FC(F)(F)c1cc(CN2CC3(CCNCC3)C2)cc(C(F)(F)F)c1,>57,5%,-1%,?
CC(C)N(Cc1nc(-c2ccc(Cl)cc2)no1)C(=O)CCC1CCCC1,>57,4µM*[single pt active],9%,?
Nc1c(S(=O)(=O)O)cc(S(=O)(=O)O)c2ccc(N=Nc3ccccc3)c(O)c12,>57,-8%[5.75 µM],-5%[5.75 µM],0%[8 µM]
Cc1ccc(-c2csc(N)n2)s1,>57,?,-2%,?
CN(Cc1ccco1)c1nc(-c2cccc(C#N)c2)nc2ccccc12,>57,13%,13%,?
Cc1cc(NC(=O)Cn2c(=O)n(Cc3ccccc3)c(=O)c3ccccc32)no1,>57,10µM*,-1%,-7%
Cc1c(C(=O)Nc2ccncc2)sc2nc(-c3ccccc3)cn12,>57,22%,12%,-17%
Cn1nc(-c2ccc(Cl)cc2)c2cc(C(=O)NCCCN3CCOCC3)sc21,>57,124%,13%,2.5µM*
Cc1cc(NC(=O)c2cc(-c3ccco3)on2)nn1Cc1ccc(Cl)cc1,>57,16µM*,-3%,-24%
CCS(=O)(=O)Nc1ccc2c(c1)N(C(C)=O)c1ccccc1CC2,>57,21%,-1%,?
COc1ccccc1NC(=O)Cn1nnc(-c2ccccc2NC(=O)c2ccco2)n1,>57,-21%,4%,-5%
COc1ccccc1S(=O)(=O)Cc1ccc(C(=O)N2CCCC2)o1,>57,22%,11%,6%
Nc1nc2c(s1)CCc1c-2cnn1-c1ccccc1,>57,6%,-7%,10µM*
SMILES,SmPrx2 inh,AmpC nodet inh,AmpC det inh,LT uptake inh
CCN1CCN(CCNC(=O)C2CCN(Cc3nc(-c4ccc(Cl)cc4)oc3C)CC2)CC1,>57,4µM*[single pt active],12%,?
N#CC1=C2SCN(c3ccccc3)CN2C(=O)CC1c1c(Cl)cccc1Cl (stereo unspecified),.,2.5µM*,8%,?
CO[C@@H]1COC(=O)[C@H](C)NC(=O)C/C=C\[C@@H](C)[C@H](OC)COC(=O)[C@H](C)NC(=O)C/C=C\[C@H]1C,.,.,.,1%[8 µM]
COc1ccc(S(=O)(=O)Cc2ccc(C(=O)N3CCC(C(N)=O)CC3)o2)cc1,>57,6%,5%,9%
CCn1cc(C(=O)NC2CCCCC2)c(=O)c2cc(S(=O)(=O)N(C)C)ccc21,>57,4µM*[single pt active],11%,-9%
Cc1ccc(-n2c(=O)c3sccc3n(CC(=O)NCc3ccco3)c2=O)cc1,>57,-20%,10%,8%
Cc1cc(C(=O)CSc2nc3ccccc3[nH]2)c(C)n1C,>57,-2%,-3%,-8%
CC(C)c1ccc(Cn2ccc3c4c(N)nc(NC5CC5)nc4ccc32)cc1,>57,12%,-4%,25µM*
Cc1nc(NCc2ccccc2)c2nc(-c3ccccc3)n(C3CCN(Cc4ccccc4)C3)c2n1 (stereo unspecified),.,70%,15%,?
COc1ccc(OC)c(C2CC(=O)N3CN(c4ccccc4)CSC3=C2C#N)c1 (stereo unspecified),>57,8%,13%,-15%
O=C(CSc1nnc2c(n1)[nH]c1ccc(F)cc12)OCc1ccccc1,>57,10µM*,7%,-7%
Fc1ccc([C@H]2CCNC[C@H]2COc2ccc3c(c2)OCO3)cc1,>57,26%,0%,-14%
CN1CCC(=C2c3ccccc3C=Cc3ccccc32)CC1,>57,71%,-2%,7.9µM*
COc1ccc2[nH]cc(CCNc3ccnc(-c4ccc(N(C)C)cc4)n3)c2c1,>57,-6%,-4%,7.9µM*
CCCC[C@@H]1C[C@H]1C(NC(=O)c1ccco1)c1ccc(Cl)cc1 (stereo partly specified),>57,10µM*[single pt active],-4%,?
Cn1c(=O)c2cc(S(=O)(=O)NC(C(=O)Nc3cccnc3)c3ccccc3)ccc2n(C)c1=O (stereo unspecified),>57,4µM*[single pt active],11%,-8%
Cc1ccc(S(=O)(=O)Cc2ccc(C(=O)N3CCCC3)o2)cc1,>57,4µM*[single pt active],12%,-5%
Cc1cc(C(=O)CSc2nnnn2-c2ccc(O)cc2)c(C)n1Cc1ccc2c(c1)OCO2,>57,13µM*,-5%,?
CCOc1ccc(N(CC(=O)N2CCc3ccccc32)S(=O)(=O)c2c(C)noc2C)cc1,>57,3.2µM*[single pt active],17%,?
CCCN(CCC)c1c([N+](=O)[O-])cc(C(F)(F)F)cc1[N+](=O)[O-],.,-15%,10%,5µM*
O=C(O)[C@H]1CN[C@H](C(=O)O)C1,>57,1%,4%,-1%
CCOC(=O)C1CCCN(c2c(NCC3CCCO3)c(=O)c2=O)C1 (stereo unspecified),>57,3.2µM*[single pt active],11%,-6%
Oc1cc(O)cc(/C=C\c2ccc(O)c(O)c2)c1,>57,-23%,-4%,3%
O=C1CC(c2ccc(S(=O)(=O)NC3CC3)cc2)CN1 (stereo unspecified),>57,4µM*[single pt active],15%,13%
C[C@]1(C(=O)NCC2CC2)C=C[C@@H](Cc2ccccc2)N1C(=O)c1ccccc1,.,66%,12%,3%
CCOC(=O)N1CCC(NC(=O)C2CCCN(S(C)(=O)=O)C2)CC1 (stereo unspecified),>57,-6%,-4%,?
